Measurements published in PubChem BioAssay AID1159580 (chemical genetic matrix, 2015).
The whole screen tested about 5,500 compounds, of which about 2,000 (36%) were called active. Inconclusive results (about 18%) are left out. No stated cut-off is given here; in the data, active means normalized growth mostly below about 0.91 (no sharp cut-off); inconclusive means no clear call, values can overlap the other calls; inactive means mostly above about 0.92. Some of the results follow.

Assay: chemical genetic growth profiling, strain panel (AID 1159580);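 further: tested at 20 µM; growth read once vehicle control cultures reached saturation at 30 °C; 1 = growth at the plate median or of vehicle wells; lower values mean less growth of the strain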
Details: S. cerevisiae deletion strains, growth OD

Measured: normalized growth

CC(=O)Nc1ccc(S(=O)(=O)Nc2ncccn2)cc1
inactive: locus YAL013W, strain DEP1, hits give low values 1.01 | locus YBR229C, strain ROT2, hits give low values 0.992 | locus YCL061C, strain MRC1, hits give low values 1.02 | locus YDL101C, strain DUN1, hits give low values 0.995 | locus YDL134C, strain PPH21, hits give low values 0.997 | locus YDR150W, strain NUM1, hits give low values 0.921 | locus YEL061C, strain CIN8, hits give low values 1.01 | locus YGR078C, strain PAC10, hits give low values 1 | locus YHR030C, strain SLT2, hits give low values 1.08 | locus YHR087W, strain rtc3, hits give low values 0.987 | locus YJR043C, strain POL32, hits give low values 1.01 | locus YJR075W, strain HOC1, hits give low values 0.994 | locus YLR039C, strain RIC1, hits give low values 1.02 | locus YLR058C, strain SHM2 (second series), hits give low values 1.03 | locus YLR085C, strain ARP6, hits give low values 0.958 | locus YLR262C, strain YPT6, hits give low values 1.13 | locus YML094W, strain GIM5, hits give low values 0.981 | locus YMR219W, strain ESC1, hits give low values 1 | locus YMR263W, strain SAP30, hits give low values 1 | locus YMR307W, strain GAS1, hits give low values 0.919 | locus YNL153C, strain GIM3, hits give low values 1.01 | locus YNL298W, strain CLA4 (second series), hits give low values 1 | locus YNL322C, strain KRE1, hits give low values 0.999 | locus YNR030W, strain Alg12, hits give low values 1.01 | locus YPL055C, strain LGE1, hits give low values 0.92 | locus YPL241C, strain CIN2, hits give low values 0.963 | locus YPR135W, strain CTF4, hits give low values 1.08
